Laboratory results from PubChem BioAssay (Tox21).
Results filed as inconclusive are left out. Activity calls are given as the source filed them. Calls follow the shape of the dose curve; as a rule, active = well fitted curve in the direction sought with a large enough effect in the repeat runs; inconclusive = weak or mixed curves; inactive = no such curve, though single readings can be large; an effect the other way counts as inactive or inconclusive.

Key:
[1] = qHTS RealTime-Glo MT Cell Viability Assay in HepG2 cells - 24 hour (AID 1224867); settings: RealTime-Glo luminescence; series mostly up to 76.8 µM; also: nearly all actives have a fitted effect of over 50% in size
Procedure, shortened: (§1)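 Real-time, nonlytic viability: 600 HepG2 cells/well mixed with NanoLuc enzyme plus prosubstrate; 5 h settle, compound (DMSO) added by pintool; luminescence monitored over 40 h at 37 C.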

[2] = qHTS RealTime-Glo MT Cell Viability Assay in HEK293 cells - 32 hour (AID 1224868); settings: RealTime-Glo luminescence; series mostly up to 76.8 µM; also: top concentration of the series differs between compounds; nearly all actives have a fitted effect of over 50% in size
Procedure, shortened: (§2)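 Cells + reagent dispensed (600 cells/well, HEK293) → 5 h at 37 C/5% CO2 → 23 nL compound in DMSO pinned → 40 h at 37 C → luminescence read at 0, 8, 16, 24, 32, 40 h.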

[3] = A CellTox Green Cytotoxicity Assay to monitor cytotoxicity in HEK293 cells - 0 hour (AID 1224869); settings: CellTox Green fluorescence; series mostly up to 76.8 µM; also: nearly all actives have a fitted effect of over 50% in size
Procedure, shortened: (§3)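 Fluorescence from a DNA-binding dye excluded by viable cells was measured repeatedly in the same HEK293 wells (600 cells/well) during continuous compound exposure at 37 C. Each assay gives one read point: 0, 8, 16, 24, 32 or 40 h.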

[4] = qHTS RealTime-Glo MT Cell Viability Assay in HepG2 cells - 40 hour (AID 1224870); settings: RealTime-Glo luminescence; series mostly up to 76.8 µM; also: nearly all actives have a fitted effect of over 50% in size
Procedure, shortened: (§4)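 HepG2 cells mixed with RealTime-Glo MT reagents (NanoLuc plus cell-permeant prosubstrate) were seeded at 600 cells/well, incubated 5 h at 37 C/5% CO2, then pinned with compounds in DMSO; nonlytic luminescence tracked viability during 40 h treatment.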

[5] = A CellTox Green Cytotoxicity Assay to monitor cytotoxicity in HEK293 cells - 40 hour (AID 1224871); settings: CellTox Green fluorescence; series mostly up to 76.8 µM; also: nearly all actives have a fitted effect of over 45% in size
Procedure, shortened: as §3

[6] = qHTS RealTime-Glo MT Cell Viability Assay in HEK293 cells - 16 hour (AID 1224872); settings: RealTime-Glo luminescence; series mostly up to 76.8 µM
Procedure, shortened: as §2

[7] = qHTS RealTime-Glo MT Cell Viability Assay in HEK293 cells - 40 hour (AID 1224874); settings: RealTime-Glo luminescence, stronger effect = lower value; also: nearly all actives have a fitted effect of over 50% in size
Procedure, shortened: (§5)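 Luminescence, which tracks viable cell number through reduction of the prosubstrate to a NanoLuc substrate, was read over continuous 37 C culture. Cells (600/well) were premixed with reagent and rested 5 h before 23 nL of compound in DMSO was pinned.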

[8] = A CellTox Green Cytotoxicity Assay to monitor cytotoxicity in HEK293 cells - 24 hour (AID 1224875); settings: CellTox Green fluorescence; series mostly up to 76.8 µM; also: nearly all actives have a fitted effect of over 45% in size
Procedure, shortened: as §3

[9] = A CellTox Green Cytotoxicity Assay to monitor cytotoxicity in HepG2 cells - 16 hour (AID 1224876); settings: CellTox Green fluorescence; series mostly up to 76.8 µM; also: nearly all actives have a fitted effect of over 45% in size
Procedure, shortened: (§6)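 Real-time cytotoxicity: fluorescence of a cell-impermeant cyanine dye binding DNA of dead HepG2 cells, measured repeatedly (0–40 h) during compound exposure at 37 C. Cells seeded 600/well with reagent, dosed after 5 h.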

[10] = qHTS RealTime-Glo MT Cell Viability Assay in HepG2 cells - 32 hour (AID 1224877); settings: RealTime-Glo luminescence; series mostly up to 76.8 µM; also: nearly all actives have a fitted effect of over 55% in size
Procedure, shortened: as §1

[11] = A CellTox Green Cytotoxicity Assay to monitor cytotoxicity in HepG2 cells - 24 hour (AID 1224878); settings: CellTox Green fluorescence; series mostly up to 76.8 µM; also: nearly all actives have a fitted effect of over 45% in size
Procedure, shortened: as §6

[12] = A CellTox Green Cytotoxicity Assay to monitor cytotoxicity in HepG2 cells - 40 hour (AID 1224879); settings: CellTox Green fluorescence; series mostly up to 76.8 µM; also: nearly all actives have a fitted effect of over 40% in size; also: potency is read from the fitted curve at half-maximal effect
Procedure, shortened: as §6

[13] = qHTS RealTime-Glo MT Cell Viability Assay in HEK293 cells - 0 hour (AID 1224880); settings: RealTime-Glo luminescence; series mostly up to 76.8 µM
Procedure, shortened: as §5

[14] = A CellTox Green Cytotoxicity Assay to monitor cytotoxicity in HEK293 cells - 32 hour (AID 1224881); settings: CellTox Green fluorescence; series mostly up to 76.8 µM; also: nearly all actives have a fitted effect of over 40% in size
Procedure, shortened: as §3

[15] = A CellTox Green Cytotoxicity Assay to monitor cytotoxicity in HepG2 cells - 0 hour (AID 1224882); settings: CellTox Green fluorescence; series mostly up to 76.8 µM; also: nearly all actives have a fitted effect of over 35% in size
Procedure, shortened: as §6

[16] = A CellTox Green Cytotoxicity Assay to monitor cytotoxicity in HepG2 cells - 32 hour (AID 1224883); settings: CellTox Green fluorescence; series mostly up to 76.8 µM; also: nearly all actives have a fitted effect of over 50% in size
Procedure, shortened: as §6

[17] = A CellTox Green Cytotoxicity Assay to monitor cytotoxicity in HEK293 cells - 8 hour (AID 1224884); settings: CellTox Green fluorescence; series mostly up to 76.8 µM; also: nearly all actives have a fitted effect of over 35% in size
Procedure, shortened: as §3

[18] = qHTS RealTime-Glo MT Cell Viability Assay in HepG2 cells - 16 hour (AID 1224885); settings: RealTime-Glo luminescence; series mostly up to 76.8 µM; also: nearly all actives have a fitted effect of over 50% in size
Procedure, shortened: as §1

[19] = qHTS RealTime-Glo MT Cell Viability Assay in HEK293 cells - 24 hour (AID 1224886); settings: RealTime-Glo luminescence; series mostly up to 76.8 µM
Procedure, shortened: as §2

[20] = qHTS RealTime-Glo MT Cell Viability Assay in HepG2 cells - 8 hour (AID 1224873); settings: RealTime-Glo luminescence; series mostly up to 76.8 µM; also: nearly all actives have a fitted effect of over 55% in size
Procedure, shortened: as §4
% is scaled to controls: 0 for no effect and ±100 for the full control effect.

C=CC(=O)OCC[N+](C)(C)C
inactive: outcome [1] | outcome [2] | outcome [3] | outcome [4] | Potency [5] | outcome [6] | max response [7] 10.3% | Potency [8] | Potency [9] | outcome [10] | Potency [11] | Potency [12] | Potency [13] | Potency [14] | Potency [15] | Potency [16] | Potency [17] | outcome [18] | outcome [19]

O=C1CCCc2c(O)cccc21
active: Potency [12] 9.52 µM
inactive: outcome [1] | outcome [2] | outcome [3] | outcome [4] | Potency [5] | outcome [6] | outcome [20] | max response [7] 3.41% | Potency [9] | outcome [10] | Potency [13] | Potency [14] | Potency [15] | outcome [18] | outcome [19]

CCO/C=C1\N=C(c2ccccc2)OC1=O
inactive: outcome [1] | outcome [2] | outcome [3] | outcome [4] | Potency [5] | outcome [6] | max response [7] 18.4% | Potency [8] | Potency [9] | outcome [10] | Potency [11] | Potency [12] | Potency [15] | Potency [16] | Potency [17] | outcome [18] | outcome [19]

O=C1c2ccccc2C(=O)N1CO
inactive: outcome [1] | outcome [2] | outcome [3] | outcome [4] | Potency [5] | outcome [6] | outcome [20] | max response [7] -6.25% | outcome [10] | Potency [11] | Potency [12] | Potency [13] | Potency [15] | Potency [16] | Potency [17] | outcome [18] | outcome [19]

Cc1cc(C)c(N)c(Cl)c1
inactive: outcome [1] | outcome [2] | outcome [3] | outcome [4] | Potency [5] | outcome [6] | max response [7] 2.65% | Potency [8] | Potency [9] | outcome [10] | Potency [11] | Potency [12] | Potency [13] | Potency [15] | Potency [16] | Potency [17] | outcome [18] | outcome [19]

Cc1cc(=O)oc2cc(O[C@@H]3SC[C@@H](O)[C@H](O)[C@H]3O)ccc12
inactive: outcome [1] | outcome [2] | outcome [3] | outcome [4] | Potency [5] | outcome [6] | max response [7] -5.1% | Potency [8] | Potency [9] | outcome [10] | Potency [11] | Potency [12] | Potency [13] | Potency [14] | Potency [17] | outcome [18] | outcome [19]

CCOC(=O)c1ccc(N(C)C)cc1
inactive: outcome [1] | outcome [2] | outcome [3] | outcome [4] | Potency [5] | outcome [6] | outcome [20] | max response [7] -8.74% | Potency [9] | outcome [10] | Potency [12] | Potency [13] | Potency [14] | Potency [15] | Potency [16] | Potency [17] | outcome [18] | outcome [19]

CC(=O)O[C@@H]1CC2C3CCc4cc(OC(=O)c5ccccc5)ccc4C3CCC2(C)[C@H]1OC(C)=O (stereo partly specified)
inactive: outcome [1] | outcome [2] | outcome [3] | outcome [4] | Potency [5] | outcome [6] | max response [7] 0.184% | Potency [8] | Potency [9] | outcome [10] | Potency [11] | Potency [12] | Potency [13] | Potency [14] | Potency [15] | Potency [16] | Potency [17] | outcome [19]

c1coc(Cn2cccc2)c1
inactive: outcome [1] | outcome [2] | outcome [3] | outcome [4] | Potency [5] | outcome [6] | outcome [20] | max response [7] 2.22% | Potency [9] | outcome [10] | Potency [12] | Potency [13] | Potency [15] | Potency [16] | Potency [17]

CC1(C)C(=O)C(C)(C)C1=O
inactive: outcome [1] | outcome [2] | outcome [3] | outcome [4] | Potency [5] | outcome [6] | max response [7] 6.04% | Potency [8] | Potency [9] | outcome [10] | Potency [11] | Potency [12] | Potency [13] | Potency [14] | Potency [16] | Potency [17]
